From PubChem BioAssay (Tox21)
Values joined by “and” are separate entries in the source; they are usually repeats but may differ in a detail not shown here. Equal entries are not always repeated. Records with an inconclusive call do not appear. More than one record can exist for a structure, and the calls need not agree. Active and inactive are the calls of the source. Unless noted, calls follow the shape of the dose curve; as a rule, active = well fitted curve in the direction sought with a large enough effect in the repeat runs; inconclusive = weak or mixed curves; inactive = no such curve, though single readings can be large; an effect the other way counts as inactive or inconclusive.

Legend:
[1] = molecular target: Acetylcholinesterase (Homo sapiens) (UniProt P22303); test: Acetylcholinesterase (AChE) small molecule antagonists: enzyme-based qHTS assay (AID 1347397; calls by dose curve; also: nearly all actives have a fitted effect of over 55% in size); conditions: Potency: AChE enzyme activity inhibition; outcome: AChE enzyme activity inhibition
Chain of Acetylcholinesterase (Homo sapiens) (P22303 whole entry, looked up): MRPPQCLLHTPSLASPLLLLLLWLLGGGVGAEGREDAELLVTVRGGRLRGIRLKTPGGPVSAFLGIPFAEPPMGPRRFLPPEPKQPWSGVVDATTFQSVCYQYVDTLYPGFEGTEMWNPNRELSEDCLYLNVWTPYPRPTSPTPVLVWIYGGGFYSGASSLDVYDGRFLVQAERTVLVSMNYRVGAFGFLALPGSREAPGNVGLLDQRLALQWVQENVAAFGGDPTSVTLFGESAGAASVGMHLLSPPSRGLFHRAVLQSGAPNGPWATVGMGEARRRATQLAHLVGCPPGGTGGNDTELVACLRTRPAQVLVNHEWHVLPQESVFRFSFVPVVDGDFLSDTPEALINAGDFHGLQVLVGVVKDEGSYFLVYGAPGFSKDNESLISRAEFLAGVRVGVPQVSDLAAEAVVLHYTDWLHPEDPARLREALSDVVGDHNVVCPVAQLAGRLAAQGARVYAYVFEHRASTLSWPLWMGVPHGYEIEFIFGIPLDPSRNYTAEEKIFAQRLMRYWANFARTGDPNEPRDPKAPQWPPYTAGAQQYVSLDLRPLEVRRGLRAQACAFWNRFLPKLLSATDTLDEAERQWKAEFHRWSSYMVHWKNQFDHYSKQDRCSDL
How it was run: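 Absorbance-based detection of thiocholine with DTNB served as the read-out. Recombinant human AChE was exposed to compound for 30 min at RT before a 10 min RT incubation with acetylthiocholine.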

[2] = molecular target: Acetylcholinesterase (Homo sapiens) (UniProt P22303); test: Acetylcholinesterase (AChE) small molecule antagonists: fluorescence cell-based qHTS assay (AID 1347398; calls by dose curve; also: nearly all actives have a fitted effect of over 50% in size); conditions: Potency: AChE activity; outcome: AChE activity
How it was run: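 Fluorimetric cell-based assay: intact SH-SY5Y cells, 30 min compound preincubation at 37 C, acetylthiocholine substrate with thiol probe Thiolite Green, 40 min RT development, fluorescence 490/520 nm.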

[3] = molecular target: Acetylcholinesterase (Homo sapiens) (UniProt P22303); test: Acetylcholinesterase (AChE) small molecule antagonists: enzyme-based qHTS assay with human liver microsomes (AID 1347399; calls by dose curve; also: nearly all actives have a fitted effect of over 60% in size); conditions: Potency: qHTS inhibition; outcome: qHTS inhibition
How it was run: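 Recombinant human AChE (50 mU/mL in the enzyme mix) and human liver microsomes (0.25 mg/mL final) were preincubated with compound and NADPH (0.25 mg/mL final) for 30 min at 37 C. Acetylthiocholine/DTNB was then added; thiocholine was read colorimetrically after 10 min at room temperature.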

[4] = molecular target: Cytochrome P450 2C19 (Homo sapiens) (UniProt P33261); test: Cytochrome P450 Family 2 Subfamily C Member 19 (CYP2C19) small molecule antagonists: luciferase reporter qHTS assay (AID 1671197); also: nearly all actives have a fitted effect of over 65% in size
Chain of Cytochrome P450 2C19 (Homo sapiens) (P33261 whole entry, looked up): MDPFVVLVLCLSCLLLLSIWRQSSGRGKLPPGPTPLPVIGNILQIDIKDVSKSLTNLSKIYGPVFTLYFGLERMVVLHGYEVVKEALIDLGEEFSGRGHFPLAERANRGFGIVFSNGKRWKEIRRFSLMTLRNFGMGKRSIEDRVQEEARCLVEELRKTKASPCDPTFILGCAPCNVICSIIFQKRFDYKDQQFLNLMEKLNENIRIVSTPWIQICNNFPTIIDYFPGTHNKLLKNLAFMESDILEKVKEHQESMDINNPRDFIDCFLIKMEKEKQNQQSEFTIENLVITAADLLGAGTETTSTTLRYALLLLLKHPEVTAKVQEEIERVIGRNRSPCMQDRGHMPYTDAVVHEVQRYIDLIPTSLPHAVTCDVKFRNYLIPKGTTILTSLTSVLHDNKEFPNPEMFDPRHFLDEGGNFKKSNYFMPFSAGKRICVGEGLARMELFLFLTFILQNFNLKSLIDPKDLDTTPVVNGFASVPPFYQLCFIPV
How it was run: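 Compounds were tested on CYP2C19 activity via proluciferin conversion to luciferin. The 37C, 1 h reaction followed NADPH addition; detection reagent stopped it.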

[5] = molecular target: Cytochrome P450 2C9 (Homo sapiens) (UniProt P11712); test: Cytochrome P450 Family 2 Subfamily C Member 9 (CYP2C9) small molecule antagonists: luciferase reporter qHTS assay (AID 1671198); also: nearly all actives have a fitted effect of over 50% in size
Chain of Cytochrome P450 2C9 (Homo sapiens) (P11712 whole entry, looked up): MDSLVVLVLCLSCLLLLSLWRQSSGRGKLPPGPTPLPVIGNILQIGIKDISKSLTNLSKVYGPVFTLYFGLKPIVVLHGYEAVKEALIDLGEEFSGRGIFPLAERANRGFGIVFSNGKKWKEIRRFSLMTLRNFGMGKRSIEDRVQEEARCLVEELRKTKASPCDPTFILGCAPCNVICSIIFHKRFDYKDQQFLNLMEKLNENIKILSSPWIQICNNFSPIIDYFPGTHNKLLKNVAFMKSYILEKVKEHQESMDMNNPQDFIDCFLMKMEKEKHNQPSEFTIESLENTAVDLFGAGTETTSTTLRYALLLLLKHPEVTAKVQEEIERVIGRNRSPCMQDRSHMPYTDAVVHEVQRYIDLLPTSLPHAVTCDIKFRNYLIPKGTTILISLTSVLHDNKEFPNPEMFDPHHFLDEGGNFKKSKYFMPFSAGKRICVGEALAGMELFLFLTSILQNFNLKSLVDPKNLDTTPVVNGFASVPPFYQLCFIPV
How it was run: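 Enzyme-substrate mix preincubated with compound 10 min at room temperature; reaction started with NADPH regeneration solution, 1 h 37C. Luminescent luciferin product read after 20 min detection reagent.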

[6] = molecular target: Cytochrome P450 1A2 (Homo sapiens) (UniProt P05177); test: Cytochrome P450 Family 1 Subfamily A Member 2 (CYP1A2) small molecule antagonists: luciferase reporter qHTS assay (AID 1671199); also: nearly all actives have a fitted effect of over 50% in size
Chain of Cytochrome P450 1A2 (Homo sapiens) (P05177 whole entry, looked up): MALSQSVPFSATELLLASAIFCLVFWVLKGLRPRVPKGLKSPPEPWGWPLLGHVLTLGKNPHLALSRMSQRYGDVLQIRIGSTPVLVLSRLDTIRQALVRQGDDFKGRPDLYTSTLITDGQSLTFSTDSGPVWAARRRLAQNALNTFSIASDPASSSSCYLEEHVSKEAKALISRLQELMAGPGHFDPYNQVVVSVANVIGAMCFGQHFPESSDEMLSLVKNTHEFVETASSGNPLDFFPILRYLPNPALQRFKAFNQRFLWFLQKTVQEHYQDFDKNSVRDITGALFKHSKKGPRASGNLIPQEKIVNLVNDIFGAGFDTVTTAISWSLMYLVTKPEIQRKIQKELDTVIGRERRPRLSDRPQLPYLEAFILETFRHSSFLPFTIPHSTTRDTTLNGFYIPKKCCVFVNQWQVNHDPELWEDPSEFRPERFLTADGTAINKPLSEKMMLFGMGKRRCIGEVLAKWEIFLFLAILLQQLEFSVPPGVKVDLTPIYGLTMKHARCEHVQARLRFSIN
How it was run: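 Signal from luciferin formed by CYP1A2 from a proluciferin substrate is read as luminescence, expressed in relative luminescence units. Compounds sit with enzyme 10 min, NADPH-driven reaction runs 1 h, all at room temperature.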

[7] = molecular target: Voltage-gated inwardly rectifying potassium channel KCNH2 (Homo sapiens) (UniProt Q12809); test: Human Ether-a-go-go-Related Gene (hERG) channel small molecule antagonists: fluorescence cell-based qHTS assay (AID 1671200); also: nearly all actives have a fitted effect of over 50% in size
Chain of Voltage-gated inwardly rectifying potassium channel KCNH2 (Homo sapiens) (Q12809 whole entry, looked up): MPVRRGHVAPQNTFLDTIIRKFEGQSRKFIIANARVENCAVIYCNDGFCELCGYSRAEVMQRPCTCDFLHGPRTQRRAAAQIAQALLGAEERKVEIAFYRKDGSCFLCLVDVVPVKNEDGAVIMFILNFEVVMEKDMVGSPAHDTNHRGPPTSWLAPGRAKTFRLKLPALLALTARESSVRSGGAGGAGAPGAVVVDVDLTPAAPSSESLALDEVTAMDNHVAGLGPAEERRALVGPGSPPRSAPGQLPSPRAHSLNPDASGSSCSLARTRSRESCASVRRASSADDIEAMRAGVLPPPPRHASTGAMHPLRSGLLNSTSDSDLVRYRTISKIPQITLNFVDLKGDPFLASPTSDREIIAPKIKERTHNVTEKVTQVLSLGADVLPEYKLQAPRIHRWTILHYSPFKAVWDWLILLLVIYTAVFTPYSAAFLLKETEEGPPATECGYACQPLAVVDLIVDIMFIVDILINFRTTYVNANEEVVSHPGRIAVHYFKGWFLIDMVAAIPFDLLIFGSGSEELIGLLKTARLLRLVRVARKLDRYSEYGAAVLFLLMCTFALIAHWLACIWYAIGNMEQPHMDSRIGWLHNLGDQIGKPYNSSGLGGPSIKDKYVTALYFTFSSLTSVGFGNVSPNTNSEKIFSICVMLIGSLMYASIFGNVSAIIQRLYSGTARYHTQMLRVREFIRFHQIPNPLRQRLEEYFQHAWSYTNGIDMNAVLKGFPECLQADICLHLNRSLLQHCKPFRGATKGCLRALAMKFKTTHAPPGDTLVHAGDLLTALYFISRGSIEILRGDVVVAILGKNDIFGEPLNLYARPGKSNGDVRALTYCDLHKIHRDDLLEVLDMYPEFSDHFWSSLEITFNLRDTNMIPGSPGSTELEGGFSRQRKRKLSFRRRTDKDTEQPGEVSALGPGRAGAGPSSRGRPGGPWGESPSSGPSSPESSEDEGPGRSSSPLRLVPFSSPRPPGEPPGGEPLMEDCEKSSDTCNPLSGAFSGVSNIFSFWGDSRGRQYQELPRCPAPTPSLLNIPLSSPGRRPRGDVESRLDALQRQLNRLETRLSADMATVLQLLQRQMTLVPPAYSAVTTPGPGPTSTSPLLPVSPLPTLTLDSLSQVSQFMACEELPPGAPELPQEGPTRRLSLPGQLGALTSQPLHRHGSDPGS
How it was run: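 Measured: Tl+ flux via fluorescence (480/540 nm) in hERG-expressing U2OS cells after 1 h dye loading at room temperature.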

[8] = molecular target: Cytochrome P450 3A4 (Homo sapiens) (UniProt P08684); test: Cytochrome P450 Family 3 Subfamily A Member 4 (CYP3A4) small molecule antagonists: luciferase reporter qHTS assay (AID 1671201); also: nearly all actives have a fitted effect of over 50% in size
Chain of Cytochrome P450 3A4 (Homo sapiens) (P08684 whole entry, looked up): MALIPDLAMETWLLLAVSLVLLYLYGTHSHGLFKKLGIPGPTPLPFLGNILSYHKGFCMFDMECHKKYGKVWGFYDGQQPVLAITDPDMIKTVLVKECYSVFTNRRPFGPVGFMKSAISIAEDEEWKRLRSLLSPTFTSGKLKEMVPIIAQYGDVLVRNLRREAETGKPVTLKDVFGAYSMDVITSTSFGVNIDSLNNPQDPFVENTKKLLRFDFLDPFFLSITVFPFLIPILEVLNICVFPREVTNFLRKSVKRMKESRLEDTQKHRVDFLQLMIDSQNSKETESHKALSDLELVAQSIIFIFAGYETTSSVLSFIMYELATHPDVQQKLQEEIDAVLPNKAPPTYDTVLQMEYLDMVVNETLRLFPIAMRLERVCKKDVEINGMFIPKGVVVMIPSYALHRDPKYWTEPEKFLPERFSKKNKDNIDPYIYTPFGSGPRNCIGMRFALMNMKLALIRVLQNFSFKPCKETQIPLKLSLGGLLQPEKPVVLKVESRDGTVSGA
How it was run: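 Setup: enzyme-substrate mix, compound pin transfer, 10 min RT. Reaction: NADPH regeneration solution, 1 h RT. Readout: detection reagent stops turnover, luminescence measured after 20 min, expressed in relative luminescence units.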

[9] = molecular target: Cytochrome P450 2D6 (Homo sapiens) (UniProt P10635); test: Cytochrome P450 Family 2 Subfamily D Member 6 (CYP2D6) small molecule antagonists: luciferase reporter qHTS assay (AID 1671196); also: nearly all actives have a fitted effect of over 50% in size
Chain of Cytochrome P450 2D6 (Homo sapiens) (P10635 whole entry, looked up): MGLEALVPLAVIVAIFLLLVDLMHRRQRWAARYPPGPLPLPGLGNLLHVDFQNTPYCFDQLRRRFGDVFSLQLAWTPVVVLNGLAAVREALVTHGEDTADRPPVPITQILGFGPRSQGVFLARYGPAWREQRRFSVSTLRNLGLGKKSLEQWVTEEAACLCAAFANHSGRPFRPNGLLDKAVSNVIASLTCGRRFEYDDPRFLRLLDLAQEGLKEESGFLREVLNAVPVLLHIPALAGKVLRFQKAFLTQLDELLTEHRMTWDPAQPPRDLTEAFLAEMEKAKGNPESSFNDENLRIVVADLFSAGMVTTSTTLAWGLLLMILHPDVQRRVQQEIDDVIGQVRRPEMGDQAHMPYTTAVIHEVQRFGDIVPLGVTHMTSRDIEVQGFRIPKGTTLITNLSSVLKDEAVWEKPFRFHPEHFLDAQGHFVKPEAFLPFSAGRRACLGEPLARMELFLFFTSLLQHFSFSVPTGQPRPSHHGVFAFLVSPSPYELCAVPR
How it was run: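 Inhibition of CYP2D6 was gauged by loss of luminescence, since light produced tracks the luciferin generated from a proluciferin substrate. A 10 min room-temperature preincubation preceded 1 h NADPH-supported turnover.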

Measured: Potency
Potency is read from the fitted curve at half-maximal effect.

Nc1cccc2ccccc12
active: [4] 16 µM and 20 µM | [5] 35.8 µM and 50.2 µM | [6] 10.1 µM and 5.64 µM | [8] 35.6 µM
inactive: [1] | [2] | [3] | [7]

C#CC(O)(C=CCl)CC (stereo not given)
inactive: [1] | [2] | [3] | [4] | [5] | [6] | [7] | [8]

CC(C)(c1ccccc1)c1cc(-n2nc3ccccc3n2)c(O)c(C(C)(C)c2ccccc2)c1
inactive: [1] | [2] | [3] | [4] | [5] | [7] | [8]

N#CC(C#N)=C(C#N)C#N
active: [4] 58.9 µM | [5] 33.1 µM | [6] 41.7 µM | [8] 20.9 µM
inactive: [1] | [2] | [3] | [7]

O=C(O)c1ccc(=O)[nH]c1
inactive: [1] | [2] | [3] | [4] | [5] | [6] | [7] | [8]

COC1CC(=C(c2cccs2)c2cccs2)C[N+](C)(C)C1 (stereo not given)
inactive: [1] | [2] | [3] | [4] | [5] | [6] | [8]

Clc1ccc2ccccc2c1
inactive: [1] | [2] | [3] | [4] | [5] | [7] | [8]

C[Si](Cn1cncn1)(c1ccc(F)cc1)c1ccc(F)cc1
inactive: [1] | [2] | [3]
active: [4] 58.3 nM and 39.9 nM | [5] 1.84 µM and 2 µM | [6] 32.8 µM and 20 µM | [7] 45.1 µM | [8] 104 nM and 126 nM

CCCSP(=S)(OCC)Oc1ccc(SC)cc1 (stereo not given)
active: [4] 0.399 µM | [5] 2.52 µM | [6] 2 µM | [8] 3.17 µM
inactive: [1] | [2] | [3] | [7]

O=C(O)C(Cl)(Cl)Br
inactive: [1] | [2] | [3] | [4] | [5] | [6] | [7] | [8]

CC(Cl)C(=O)O (stereo not given)
inactive: [1] | [2] | [3] | [4] | [5] | [6] | [7] | [8]

Cc1nnc(-c2ccccc2)c(=O)n1N
active: [6] 35.6 µM
inactive: [1] | [2] | [3] | [4] | [7] | [8]

C=CCOCC1CO1 (stereo not given)
active: [8] 30.9 µM
inactive: [1] | [2] | [3] | [4] | [5] | [7]

CCC1(C2=NCCN2)Cc2ccccc2O1 (stereo not given)
inactive: [1] | [2] | [3] | [4] | [5] | [6] | [7] | [8]

CC(C)(C)CC(C)(C)c1ccc(O)cc1
31.7 µM (active) and inactive: [2]
active: [5] 22.4 µM and 15.5 µM | [6] 37.3 µM | [7] 40 µM
inactive: [1] | [3] | [4] | [8]

SCc1ccccc1
active: [4] 7.31 µM | [5] 36.6 µM | [6] 32.6 µM
inactive: [1] | [2] | [3] | [8]

Cc1nc2ccccc2c(=O)n1-c1ccccc1Cl
inactive: [1] | [2] | [3] | [6] | [7] | [8]
active: [4] 2.77 µM | [5] 39.1 µM

CC(C)(C#N)C(C)(C)C#N
inactive: [1] | [2] | [3] | [4] | [5] | [7] | [8]

CN1C[C@H](C(=O)N[C@]2(C)O[C@@]3(O)[C@@H]4CCCN4C(=O)[C@H](Cc4ccccc4)N3C2=O)C=C2c3cccc4[nH]cc(c34)C[C@H]21
inactive: [3]
active: [1] 5.67 µM | [2] 505 nM | [4] 28.4 µM and 18.6 µM | [6] 20.1 µM | [7] 22 µM

ClCc1ccccc1Cl
inactive: [1] | [2] | [3] | [4] | [5] | [7] | [8]

CCOc1cccc(C2(N3CCN(c4ccccc4)CC3)CCC(C)CC2)c1 (stereo not given)
inactive: [1] | [2] | [3] | [4] | [7] | [8]
active: [6] 20 µM

CON(C)C(=O)Nc1ccc(Cl)cc1
inactive: [1] | [2] | [3] | [7] | [8]
active: [4] 39.9 µM | [6] 7.1 µM

COc1cc(CC#N)cc(OC)c1OC
active: [6] 24.5 µM
inactive: [1] | [2] | [3] | [4] | [5] | [7] | [8]

Cc1ccc2c(C)cccc2c1
inactive: [1] | [2] | [3] | [4] | [5] | [6] | [7] | [8]

N#CC1(N=NC2(C#N)CCCCC2)CCCCC1
active: [4] 5.03 µM | [5] 11.2 µM | [7] 38.9 µM | [8] 11.2 µM
inactive: [1] | [2] | [3] | [6]

NC(=O)CF
inactive: [1] | [2] | [3] | [4] | [5] | [6] | [7] | [8]

CCC(C)(C)c1ccc(O)c(C(C)(C)CC)c1
inactive: [1] | [2] | [3] | [7]
active: [4] 4.97 µM and 1.78 µM | [5] 4.43 µM and 5.64 µM | [6] 19.8 µM and 31.7 µM | [8] 19.8 µM and 25.2 µM

O=C1CC[C@@]2(O)[C@H]3Cc4ccc(O)c5c4[C@@]2(CCN3CC2CC2)[C@H]1O5
inactive: [1] | [2] | [3] | [4] | [5] | [6] | [7] | [8]

CC(C)(C)NCC(O)c1cc(Cl)c(N)c(C(F)(F)F)c1 (stereo not given)
inactive: [1] | [2] | [3] | [4] | [5] | [6] | [7] | [8]

CC(C)CCON=O
inactive: [1] | [2] | [3] | [4] | [5] | [6] | [7] | [8]

CN1CC[C@]23c4c5ccc(O)c4O[C@H]2[C@@H](O)CC[C@H]3[C@H]1C5
inactive: [1] | [2] | [3] | [4] | [5] | [6] | [7] | [8]

CCCCNC(=O)OCC#CI
active: [4] 2.81 µM and 2.52 µM | [5] 5 µM and 5.03 µM | [6] 3.54 µM and 5.64 µM | [8] 3.54 µM and 5.64 µM
inactive: [1] | [2] | [3] | [7]

COc1ccc(C(O)(c2cncnc2)C2CC2)cc1 (stereo not given)
inactive: [1] | [2] | [3] | [7]
active: [4] 20 µM | [5] 63.3 µM | [8] 0.894 µM

CCCCCl
active: [4] 41 µM | [6] 57.9 µM
inactive: [1] | [2] | [3] | [7] | [8]

CNC(=O)Oc1cccc(N=CN(C)C)c1
active: [1] 20 µM | [2] 3560 nM | [3] 63.3 µM | [4] 79.6 µM | [5] 79.6 µM
inactive: [7] | [8]

O=C(N[C@H]1CN2CCC1CC2)c1ccc2c(c1)OCCO2
inactive: [1] | [3] | [4] | [5] | [6] | [7] | [8]

NCCc1cc(O)c(O)cc1O
active: [4] 9.77 µM
inactive: [1] | [2] | [3] | [6] | [7] | [8]

C[C@@H]1C[C@@H]([C@H](O)CC2CC(=O)NC(=O)C2)C(=O)[C@@H](C)C1
inactive: [7]

NP(N)(=O)NC(=O)c1ccc(F)cc1
inactive: [1] | [2] | [3] | [5] | [7] | [8]

CC(C)OC(=O)Cc1ccccc1
active: [6] 35.9 µM
inactive: [1] | [2] | [3] | [5] | [7] | [8]

C=CC(C)(CCC=C(C)C)OC(=O)c1ccccc1N (stereo not given)
inactive: [7]

CCCCCCCCCCCCCCCl
inactive: [1] | [3] | [9] | [4] | [5] | [7] | [8]

C[CH2][Hg][S]c1ccccc1C(=O)O
inactive: [7]

CC[N+]1(C)CCCC(OC(=O)C(O)(c2ccccc2)c2ccccc2)C1 (stereo not given)
inactive: [1] | [2] | [3] | [4] | [6] | [7] | [8]

C[N+]1(CCC(C(N)=O)(c2ccccc2)c2ccccc2)CCCCC1
inactive: [1] | [3] | [4] | [5] | [6] | [7] | [8]

O=C(O)C(O)C(O)C(=O)O (stereo not given)
inactive: [1] | [2] | [7]

CCc1ccccc1N
inactive: [1] | [2] | [3] | [7]
active: [4] 89.4 µM

Cc1ncc(C[n+]2csc(CCO)c2C)c(N)n1
inactive: [7]

CC1(C)[C@H](C(=O)O[C@H](C#N)c2cccc(Oc3ccccc3)c2)[C@@H]1C=C(Br)Br
active: [4] 5.87 µM and 7.1 µM | [5] 1.86 µM and 3.99 µM
inactive: [9] | [6] | [7] | [8]

c1ccc2c(c1)-c1cccc3cccc-2c13
inactive: [7]

C[N+]1(CCF)[C@@H]2CC[C@H]1CC(OC(=O)C(O)(c1ccccc1)c1ccccc1)C2 (stereo not given in full)
inactive: [1] | [3] | [4] | [5] | [6] | [7] | [8]
active: [9] 17.4 µM
